# Compound activity deposited in PubChem BioAssay by National Center for Advancing Translational Sciences (NCATS).
# TSHR antagonist: human thyrotropin receptor antagonism; TSHR-expressing cells, TSH-stimulated cAMP HTRF, 2 h; hits give low values; AID 504810; 0.2% of 330,000 active; activity change, negative = inhibition, % at 11.5 µM;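 active = activity change below a set negative limit, meaning inhibition stronger than a set level, cut at about -70% in these data; inconclusive = activity change between two set negative limits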; note: % is set by controls: 0 for no effect and ±100 for the full control effect
#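 TSHR-expressing cells were treated with compounds, then stimulated with TSH at EC80 (4nM final) for 2 hours at 37 deg C. Cellular cAMP was measured by HTRF competition between lysate cAMP and cAMP-d2 for a cryptate-labelled anti-cAMP antibody.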
# GLP1R cytotox: cytotoxicity in counter-screen for GLP-1R inverse agonists | Potency, µM (highest dose often 38.3 µM), without a hit: top-dose activity change, negative = inhibition, actives largely listed as inhibitors | HEK293 cAMP-luciferase reporter cells, luminescence, 24 h | 0.13% of 410,000 active;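 note: loss of luciferase light is scored as toxicity; potency is the fitted concentration of half-maximal effect; % is set by controls: 0 for no effect and ±100 for the full control effect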
#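 Luminescence readout: signal drop marks cytotoxicity. Plated cells grew 12 h at 37 °C, 5% CO2, received 23 nL compound for 24 h, then got luciferase reagent, read after 12 min at RT.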
# GLP1R inv ag: acts as inverse agonist at human GLP-1 receptor. P43220. HEK293 GLP-1R CRE-luciferase, luminescence, 24 h; GLP-1R form is constitutively active. Potency, µM (highest dose often 38.3 µM), for inactives: top-dose activity change, negative = inhibition, hits mostly inhibitors. 1.6% of 410,000 active; note: potency is the fitted concentration of half-maximal effect; % is set by controls: 0 for no effect and ±100 for the full control effect; nearly all actives have a fitted effect of over 55% in size
# Target sequence (P43220 whole entry, looked up): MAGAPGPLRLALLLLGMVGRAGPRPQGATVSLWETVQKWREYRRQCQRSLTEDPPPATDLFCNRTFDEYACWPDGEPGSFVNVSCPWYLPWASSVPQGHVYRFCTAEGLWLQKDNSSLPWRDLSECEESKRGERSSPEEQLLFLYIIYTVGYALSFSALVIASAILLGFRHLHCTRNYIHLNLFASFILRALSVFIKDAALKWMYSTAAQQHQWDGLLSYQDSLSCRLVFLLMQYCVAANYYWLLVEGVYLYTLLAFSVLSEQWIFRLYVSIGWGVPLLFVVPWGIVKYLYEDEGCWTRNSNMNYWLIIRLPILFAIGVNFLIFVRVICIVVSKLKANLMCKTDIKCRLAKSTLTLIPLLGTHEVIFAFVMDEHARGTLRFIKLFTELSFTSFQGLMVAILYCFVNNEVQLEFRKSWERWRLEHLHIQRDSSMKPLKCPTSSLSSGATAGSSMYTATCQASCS
#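 Cells are plated, allowed 12 hours at 37 deg C, then treated with compounds for 24 hr before luciferase detection reagent is added and luminescence is read after 12 min at room temperature. The HEK293 line carries constitutively active GLP-1R with a cAMP-responsive reporter.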
# GLP-1R agonist: GLP-1 receptor (human) agonism; AID 624172; HEK293 GLP-1R CRE-luciferase, luminescence, 4-6 h; cells express a hypersensitive GLP-1R form; P43220; 0.007% of 380,000 active; Potency, µM (highest dose often 45.6 µM), inactives show top-dose activation, most hits filed as activators; note: potency is the fitted concentration of half-maximal effect; % of control where 0% means no effect
# PTHR1 ag: PTHR1 (human) receptor agonism; HEK293 GP2 PTHR1 cells, GloSensor cAMP luminescence, 1 h; Potency, µM (doses to about 115 µM), inactives show top-dose activation, actives largely listed as activators; 0.075% of 410,000 active; note: potency is the fitted concentration of half-maximal effect; nearly all actives have a fitted effect of over 55% in size
#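 HEK-293-derived GP2 cells expressing PTHR1 and a GloSensor cAMP reporter, 3,000/well, plated overnight, given luciferin plus IBMX (each 0.5 mM as added) for 1 h at 37 °C, then compound for 1 h at 37 °C. Luminescence was read after 15 min at room temperature.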
# Starred values were filed as active, the others as inactive; i = inactive; ? = inconclusive; . = no result given; [ ] = dose if it differs, or a comment. In the library only some 1.8% were active in any assay of this set; here they are far more common. Unless noted, calls come from the whole dose curve; as a rule, active = well fitted curve in the direction sought with a large enough effect; inconclusive = small, poorly fitted or top-dose-only effect, or another doubt; inactive = no such curve, though single readings can be large; an effect the other way counts as inactive or inconclusive.
SMILES,TSHR antagonist,GLP1R cytotox,GLP1R inv ag,GLP-1R agonist,PTHR1 ag
COc1cccc(NC(=O)C2CCN(c3nc4ccccc4nc3C(F)(F)F)CC2)c1,.,0%,-29%,.,-5%
CCCCCC[C@@H](CCC)C(=O)O,.,.,.,-1%,.
CC(C)CC(NC(=O)CNC(=O)C(Cc1ccc(O)cc1)NC(=O)C(CO)NC(=O)C(Cc1c[nH]c2ccccc12)NC(=O)C(Cc1cnc[nH]1)NC(=O)C1CCC(=O)N1)C(=O)NC(CCCN=C(N)N)C(=O)N1CCCC1C(=O)NCC(N)=O (centres undefined),.,.,.,-3%,.
O=C(c1ccc2c(c1)N(Cc1cccc(Cl)c1)C(=O)c1ccccc1S2(=O)=O)N1CCN(Cc2ccccc2)CC1,.,0%,-13%,.,i
COc1ccccc1NC(=O)CSc1oc(-c2ccccc2)nc1S(=O)(=O)c1ccc(C)cc1,.,0%,-29%,.,-19%
O=C(Nc1ccc(Cl)cc1)Nc1cccc(C(=O)O)c1,13,1%,1µM*,-8%,-16%
Cc1cccc(OCCCCn2c(C3CC(=O)N(c4ccc(C)cc4C)C3)nc3ccccc32)c1 (centres undefined),.,-27%,13µM*,.,-30%
CCOC(=O)C1(CCOc2ccccc2)CCN(Cc2cccc(OC)c2O)CC1,-113*,-13%,?,15%,-37%
COc1ccc(C)cc1N(C(=O)c1ccccc1)c1nc2ccccc2s1,-1,-6%,?,-13%,i
COc1ccc(N2CCN(C(=O)NC34CC5CC(CC(C5)C3)C4)CC2)cc1,-1,-21%,7.9µM*,-3%,-33%
Cc1ccc2c(c1)c1c(c(=O)n(Cc3ccccc3)c(=O)n1CC(=O)Nc1ccccc1F)n2C,.,-4%,9%,0%,-9%
C/C=C/c1ccc(OCC(O)CN2CCCCC2CC)c(OC)c1 (centres undefined),-3,1%,13µM*,-1%,i
Cc1cc(C)n(-c2nc3ccccc3nc2N2CCC(C)CC2)n1,12,28%,0%,-1%,i
Cc1nn(C(C)(C)C)c(OC(=O)c2ccc3c(c2)OCO3)c1Sc1ccccc1,1,-5%,4.5µM*,-5%,-1%
COc1ccc(-c2nc(CS(=O)CC(=O)NC(C)CCc3ccccc3)c(C)o2)cc1OC (centres undefined),-3,3%,31%,27%,i
CCCS(=O)(=O)c1nc(S(=O)(=O)c2ccc(C)cc2)c(N2CCCC(C)C2)s1 (centres undefined),8,-4%,13µM*,0%,-20%
CCOC(=O)Cc1cc(C(=O)Nc2ccc(Br)cc2)sc1-c1ccc(C)cc1,.,?,?,.,-85%
COC(=O)c1scc(-c2ccc(C)cc2)c1S(=O)(=O)Nc1cccc(Cl)c1C,.,0%,10µM*,.,i
O=C1NC[C@@H](Cc2cccc3ccccc23)N(CC2(c3ccccc3)CC2)C1=O,4,3%,11µM*,-3%,-93%
CCc1ccccc1NC(=O)CSc1ncc(S(=O)(=O)c2ccccc2)c(N)n1,.,-9%,-11%,0%,-6%
C/C(=N\O)c1ccc(OCC(=O)N2CCCCC2)cc1,.,.,.,6%,.
COc1ccc(NCC(=O)n2c(C)c(C)c3ccccc32)cc1,-17,-7%[7.66 µM],-6%[7.66 µM],-1%,i
COc1ccc(Br)cc1/C(C)=N/NC1=NCCN1,-7,-2%,0%,-5%,-38%
Cc1ccc(C)c(CSc2nc3ncccc3[nH]2)c1,.,2%,-10%,.,-29%
O=C(Nc1cccc(C(F)(F)F)c1)Nc1ccc2snnc2c1,.,-25%,11µM*,-6%,-38%
SMILES,TSHR antagonist,GLP1R cytotox,GLP1R inv ag,GLP-1R agonist,PTHR1 ag
CC(=O)Nc1ccc(NC(=O)/C=C/c2ccc3c(c2)OCO3)cc1,21,-2%[7.66 µM],-21%[7.66 µM],5%,i
CCCCCCn1c(O)c(/C=C2\C=NN=C2c2ccccc2)sc1=S,38,11µM*,?,1%,-25%
CCOc1ccc(C(C(=O)NCC2CCCO2)N(CCc2cccc(C)c2)C(=O)c2snc(C(N)=O)c2N)cc1 (centres undefined),-3,?,7.9µM*,0%,-36%
CCN1C(=O)CS/C1=N\S(=O)(=O)c1ccc(Cl)cc1,-9,6%,-4%,1%,i
O=C(/C=C/c1ccc2c(c1)OCO2)Nc1nc(-c2ccccc2)cs1,-79*,23%,?,-15%,-15%[57.5 µM]
COc1cc(C2C(C(=O)Nc3ccccc3C)=C(C)Nc3nc(SCc4cc(C)ccc4C)nn32)ccc1O (centres undefined),.,5%,4%,.,i
CC(C)(C)OC(=O)N1CCN(C(=O)c2[nH]cnc2C(=O)N[C@@H](Cc2ccccc2)C(=O)OCc2ccccc2)CC1,-37,8%,1%,6%,-20%
COc1ccccc1OCC(=O)N/N=C1\CCCCc2ccccc21,0,3%,10µM*,11%,-17%
CSc1nc(-c2ccccc2)nc(N2CCN(C)CC2)c1C(C)=O,7,-14%,3.2µM*,3%,i
COc1ccc2oc(=O)c(C(=O)Nc3ccc(C(=O)O)cc3)cc2c1,.,16%,11%,.,-16%
Cc1ccc(NC(=O)CSc2ccccc2)cc1S(=O)(=O)N1CCCCC1,-29,-6%,7.9µM*,0%,i
CC1(C)C([N+](=O)[O-])C(c2ccc(O)cc2)NC(c2ccc(O)cc2)C1[N+](=O)[O-] (centres undefined),9,7%,?,3%,i
Cc1ccc2cccc(Oc3ncnc4scc(-c5ccccc5)c34)c2n1,-84*,-10%,?,-1%,i
CCCC(=O)O[C@]1(C(=O)COC(=O)CC)[C@@H](C)C[C@H]2[C@@H]3CCC4=CC(=O)C=C[C@@]4(C)[C@@]3(F)[C@H](O)C[C@@]21C,.,.,.,-4%,.
CCC(CC)c1nn2c(=O)cc(COc3ccc(NC(=O)c4ccccc4C)cc3)nc2s1,.,6%,-25%,-3%,-33%
CSc1ccc(CCNC(=O)c2cc(C)nc3c2c(C)nn3-c2ccccc2)cc1,.,7%,-10%,.,-7%
Cc1cc2oc(C(=O)Nc3ccc(S(N)(=O)=O)cc3)cc(=O)c2cc1C,.,1%,10%,.,i
CCC(C)n1c(SCc2ccc(C(C)(C)C)cc2)nc2ccsc2c1=O (centres undefined),.,20%,1%,.,-2%
CC(C)(C)c1csc(NC(=O)c2ccc(Cl)s2)n1,13,-4%,2.8µM*,-2%,-24%
COc1ccccc1NC(=O)Nc1ccc(C(=O)N2CCCCC2)cc1,8,-14%,8.9µM*,8%,-6%
CCC(Oc1ccccc1)C(=O)Nc1cc(-c2ccccc2OC)nn1-c1ccccc1 (centres undefined),.,8%,4.5µM*,.,-23%
O=C1CC(c2ccc3c(c2)OCCO3)Oc2ccc([N+](=O)[O-])cc21 (centres undefined),-16,6%,-36%,-8%,-30%
CCc1ccc(NC(=O)NCC2CCN(Cc3cccc(Cl)c3)CC2)cc1,1,-18%,13µM*,-8%,i
